# An excerpt weighted towards active compounds, which were near 21% of everything screened.
# MRP-1 activ: MRP-1 activation | H69AR cells + doxorubicin, viability rescue, CellTiter-Glo | viability increase, % at 10 µM | 140,000 tested, 0.61% active | AID 799;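 active means viability gain under doxorubicin at or above a set limit, the compound median plus 3 SD, cut at about 4.7% in these data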;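 further: MRP-1 overexpressing cells given doxorubicin 25 µM after compound pretreatment; 18-22 h compound pretreatment then 72 h with doxorubicin before readout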
# CYP2C9 inh: inhibitors of human CYP2C9; P11712; CYP2C9 Supersomes, luciferin-H conversion, luminescence; inhibition, % at 5 µM; 96,000 tested, 20% active;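 active means blocking of liver enzyme CYP2C9 beyond about 50% at 5 µM, limit read from the data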
# CYP2C19 activ: activators of human cytochrome P450 2C19; 96,000 tested, under 10 active; recombinant CYP2C19, luciferin-H EGE luminescence; stronger effect = higher value; 0 = fully inhibited enzyme, 1 = untreated enzyme; P33261; activation factor at 5 µM; AID 1025;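 active means activation factor of at least 2 at 5 µM in the primary screen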
# Target sequence (P33261 whole entry, looked up): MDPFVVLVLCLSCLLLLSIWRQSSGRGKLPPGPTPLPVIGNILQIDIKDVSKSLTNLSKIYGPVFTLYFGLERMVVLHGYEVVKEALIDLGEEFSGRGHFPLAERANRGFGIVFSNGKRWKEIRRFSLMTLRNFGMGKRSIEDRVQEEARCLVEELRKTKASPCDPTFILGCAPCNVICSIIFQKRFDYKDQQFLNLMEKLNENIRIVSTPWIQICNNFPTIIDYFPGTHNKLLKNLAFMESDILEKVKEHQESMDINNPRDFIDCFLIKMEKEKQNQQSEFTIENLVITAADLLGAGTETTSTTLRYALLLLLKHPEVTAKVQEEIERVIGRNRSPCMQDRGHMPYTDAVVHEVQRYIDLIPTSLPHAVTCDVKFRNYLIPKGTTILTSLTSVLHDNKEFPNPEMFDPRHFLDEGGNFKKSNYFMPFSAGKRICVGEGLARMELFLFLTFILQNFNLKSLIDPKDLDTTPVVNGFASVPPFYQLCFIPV
# MRP resist rev: MRP-mediated drug resistance reversal; H69AR cells + 2 uM doxorubicin, CellTiter-Glo, 72 h; differential viability (reversal), % at 10 µM; 85,000 tested, 0.04% active; AID 602;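 active means viability drop by adding the cancer drug above about 55%, with treated viability meeting a 40% cutoff, limit read from the data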;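 further: larger differential means the compound sensitizes cells more to doxorubicin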
# CYP2C19 inh: human CYP2C19 inhibition. P33261. CYP2C19 Supersomes, luciferin-H EGE luminescence, 30 min. inhibition, % at 5 µM. 96,000 tested, 21% active. AID 778;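 active means CYP2C19 inhibition above a set limit at 5 µM in the primary screen, cut at about 50% in these data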
# CYP2C9 act: activators of human CYP2C9; P11712; recombinant CYP2C9, luciferin-H conversion, luminescence; stronger effect = higher value; factor 1 = untreated enzyme, 0 = blocked; activation factor at 5 µM; 96,000 tested, 1.4% active; AID 1024;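 active means activation factor of 2 or more for CYP2C9 at a 5 µM dose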
# Numbers stand for hits; - = inactive; . = not tested or not shown.
SMILES,MRP-1 activ,CYP2C9 inh,CYP2C19 activ,MRP resist rev,CYP2C19 inh,CYP2C9 act
CSc1ccc(-c2nnn(Cc3ccccn3)n2)cc1,-,-,-,-,67,-
COc1ccccc1N1CCN(c2nc3ccccn3c(=O)c2C=O)CC1,-,-,-,.,71,-
OCCOCCOCCn1c2ccccc2c2ccccc21,-,-,-,-,81.7,-
CC(C)(C)c1cc(C(=O)N/N=C/c2ccccc2O)n(-c2ccccc2)n1,-,.,.,.,.,.
CC(OC(=O)c1snc(C(=O)NC2CCCCC2)c1N)C(=O)NC1CCCCC1 (stereo not drawn),-,.,.,-,.,.
Cn1nc(-c2ccccc2)c(C(=O)Nc2ccc(Cl)cc2)c1Cl,-,-,-,.,63,-
CCOC(=O)c1ccc(NC(=O)CNC(=O)C23CC4CC(CC(C4)C2)C3)cc1,-,-,-,-,-,-
Cc1ccsc1/C=N/NC(=O)Cc1cccn1C,-,.,.,.,.,.
O=c1c2cc(N3CCOCC3)ccc2[nH]c(=S)n1CC1CCCO1 (stereo not drawn),-,62.4,-,-,-,-
O=C(c1cnccn1)N(Cc1cccs1)C1(C(=O)NC2CCCCC2)CCCCC1,-,.,.,.,.,.
COc1ccc(OC)c(NC(=O)c2ccccc2NS(=O)(=O)c2cccc3cccnc23)c1,-,92,-,.,77,-
Cc1cc(C)n(-c2cc(-n3nc(C)cc3C)ncn2)n1,-,-,-,-,-,-
Cc1cc(C)c(OCCCCCNCCO)c(C)c1,-,87,-,-,-,-
Cc1cc(C)cc(NC(=S)NCc2cccs2)c1,-,.,.,.,.,.
CCOC(=O)C1CCN(S(=O)(=O)c2cccc3nonc23)CC1,-,88,-,-,72,-
CC(=O)NS(=O)(=O)c1ccc(NC(=O)c2ccc(Br)o2)cc1,-,-,-,-,-,-
CCCOc1cc(C)c(S(=O)(=O)n2ccc(C)n2)cc1C,-,-,-,-,69.9,-
CS(=O)(=O)NCCC1=CCCCC1,-,-,-,-,-,-
CCOC(=O)c1[nH]c2c(c1C)C(=O)CC(c1ccc(F)cc1)C2 (stereo not drawn),-,88,-,-,-,-
COCCn1nnnc1C(C(C)C)N1CCC(Cc2ccccc2)CC1 (stereo not drawn),-,55.8,-,-,90.6,-
Cc1ccc(-c2cc(C(F)(F)F)c(C#N)c(=O)[nH]2)cc1,-,.,.,.,.,.
Cc1cc(Cl)ccc1OCC(=O)NCCCCc1ccccc1,-,.,.,.,.,.
Cc1ccc2c(c1)c(CC(=O)Nc1ccc(F)cc1)c(C(=O)O)n2C,-,64.7,-,-,-,-
CCN(CCNC(=O)C1CCN(S(=O)(=O)c2cccc3nsnc23)CC1)c1ccccc1,-,-,-,-,-,-
CC1(c2ccccc2)NC(=O)N(CC(=O)Nc2ccc3c(c2)OCO3)C1=O (stereo not drawn),-,87.1,-,.,-,-
SMILES,MRP-1 activ,CYP2C9 inh,CYP2C19 activ,MRP resist rev,CYP2C19 inh,CYP2C9 act
COc1ccc(C(=O)CSc2nc3ccccc3n2CC(=O)NC(C)(C)C)cc1,-,72,-,.,-,-
COc1ccc(NC(=S)NC(NC(=O)c2ccc(Cl)cc2Cl)C(Cl)(Cl)Cl)c([N+](=O)[O-])c1 (stereo not drawn),-,98.5,-,-,96.3,-
COc1ccccc1N1CCN(C(=O)CSc2nnc3n2C(C)(C)Cc2ccccc2-3)CC1,-,-,-,-,92,-
CCN(CC)S(=O)(=O)c1cccc2nsnc12,-,-,-,-,-,-
N#Cc1c(NCCO)nc(NCc2ccccc2)c2c1CCN(Cc1ccccc1)C2,-,94,-,-,-,-
CCOC(=O)C1CCN(c2c([N+](=O)[O-])c(C(Cl)Cl)nn2-c2ccccc2)CC1,-,-,-,.,-,-
COCC(C)n1c(C)cc(C(=O)COC(=O)c2c(NC(C)=O)sc(C)c2C)c1C (stereo not drawn),.,-,-,-,-,-
NC(=O)NC(=O)CSc1nc(C2CCCCC2)n(-c2ccccc2)n1,-,.,.,.,.,.
CCc1nc(SCC(=O)N2CCCc3ccccc32)c2c(=O)n(C)c(=O)n(C)c2n1,.,.,.,-,.,.
O=C(CN1CCN(S(=O)(=O)c2ccc(Br)cc2)CC1)N/N=C/c1ccco1,-,.,.,.,.,.
C=CCn1c(C)cc(C(=O)CSc2nnc(NC(C)C)s2)c1C,-,-,-,.,73,-
COc1cccc(NS(=O)(=O)c2c(C)cc(C)cc2C)c1,-,58,-,-,100,-
c1ccc2c(c1)CCOC2CNCCCN1CCCCC1 (stereo not drawn),-,.,.,-,.,.
CCN(CC)S(=O)(=O)c1ccc(C(=O)NCc2cccs2)cc1,-,53.2,-,.,-,-
O=C(NC(Cc1ccccc1)c1ccc2c(c1)OCCCO2)c1ccccc1F (stereo not drawn),-,82.9,-,.,77.1,-
CCOC(=O)CSc1nnc(CNc2cccc(Cl)c2)n1C,-,.,.,-,.,.
CCCCCCOC(=O)c1ccc(OC(=O)c2cccnc2)cc1,-,86.4,-,-,71.5,-
CCN(CC)S(=O)(=O)c1ccc(NC2c3ccccc3C(=O)N2Cc2ccc3c(c2)OCO3)cc1 (stereo not drawn),-,-,-,-,-,-
Cc1ccc(SCCNC(=O)c2ccccc2)cc1,-,-,-,-,-,-
CC(=O)Nc1cccc(NC(=O)C2CC(=O)N(c3ccc(C)cc3)C2)c1 (stereo not drawn),-,68.4,-,-,72.4,-
CCOC(=O)Cn1c(S(=O)(=O)Cc2ccc(F)cc2)nc(-c2ccccc2)c1-c1ccccc1,-,-,-,.,51.9,-
CCCCn1c(Cc2ccccc2)nnc1SCC(=O)N1CCOCC1,-,.,.,-,.,.
CC(C)COc1ccc2[nH]c3c(c2c1)CCCC3=O,-,-,-,-,-,-
Cc1occc1-c1nnc(SCC(=O)c2ccc(F)cc2)n1Cc1ccco1,-,60,-,-,-,-
CCc1cccc(NC2c3ccccc3C(=O)N2c2cccnc2)c1 (stereo not drawn),-,53.0,-,-,96.6,-
SMILES,MRP-1 activ,CYP2C9 inh,CYP2C19 activ,MRP resist rev,CYP2C19 inh,CYP2C9 act
CCOC(=O)COc1ccc(/C=C2/SC(=Nc3ccccc3)N(Cc3cccnc3)C2=O)cc1OC,-,75,-,.,55,-
COC(=O)C1=C(C)N=C2SCCC(=O)N2C1/C=C/c1ccccc1 (stereo not drawn),-,-,-,-,-,-
Cc1occc1-c1nnc(SCC(=O)c2ccc(F)cc2)o1,-,-,-,-,84,-
O=C(NCc1ccccc1F)C1CCCN1C(=O)NCc1ccccc1 (stereo not drawn),-,-,-,-,-,-
CCOc1c(Cl)cc(CNC(C)(C)CC(C)(C)C)cc1OC,-,-,-,-,90.9,-
CC(C)(C)n1nnnc1C(c1cccc(C#N)c1)N1CCC(Cc2ccccc2)CC1 (stereo not drawn),-,83.3,-,-,65.8,-
CCCCc1ccc(NC(=S)NCc2cccnc2)cc1,-,.,.,.,.,.
O=C(NC1CCCCCC1)c1cccc(N2CCCC2=O)c1,-,-,-,.,56.9,-

# Source: PubChem BioAssay
